# Laboratory results from PubChem BioAssay.
# Values without a mark were called inactive. Inconclusive results are not listed. Calls of active or inactive are those of the source.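 How the source made its calls, unless noted: active means cell viability at or below a set limit in both duplicate runs, the limit being the all-compound median minus 4 SD (cut at about 23% in these data, passing the limit was not always enough); inconclusive means no clear call, values can overlap the other calls; inactive means the rest.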
# How the values were obtained:
# [1] = OD615 S. cerevisiae growth inhibition, permissive medium, pilot counter-assay, permissive growth control for S. cerevisiae lifespan shortening project (AID 705;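 active means growth inhibition above 25% in both replicates, a cutoff set 3 SD above the mean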); conditions: OD615, 24 h, at 10 µM, hits give high values
# [2] = Restrictive medium S. cerevisiae growth inhibition, OD615, pilot screen of yeast lifespan reduction project, restrictive growth control (AID 706;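 active means growth inhibition above a set limit, 3 SD over mean compound inhibition, in both replicates, cut at about 43% in these data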;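 further: modified DeaD lifespan yeast strain shifted to restrictive glucose medium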); conditions: OD615, 48 h, at 10 µM, hits give high values
# [3] = viability gain of MRP-1-high H69AR cells under doxorubicin, pilot screen, MRP-1 activator project, CellTiter-Glo, duplicate (AID 807;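 active means viability increase at or above a cutoff of the median across tested compounds plus 3 SD, cut at about 8.5% in these data, passing the limit was not always enough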;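 further: compound pretreatment 18-22 h then 72 h combined with doxorubicin; 0% = doxorubicin alone and 100% = vehicle without doxorubicin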); conditions: H69AR viability with doxorubicin, CellTiter-Glo luminescence; at 10 µM; hits give high values
# [4] = growth suppression of beta-catenin knockout HCT116, pilot screen, human colon tumor cells (AID 823); conditions: CellTiter-Glo, 60 h, at 10 µM, hits give low values;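 further: 0% = wells killed by 20 µM Hyamine and 100% = untreated DMSO cell wells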
# [5] = growth suppression of PTEN-deleted HCT116, pilot screen, cell-based, HCT116 clonal line, CellTiter-Glo (AID 824;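 active means viability at or below 27.92% in each of two runs, the all-compound median minus 4 SD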;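 further: 0% = 20 µM Hyamine control and 100% = vehicle cell control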); conditions: 60 h, at 10 µM, hits give low values
# [6] = RAM signaling pathway blockade in yeast – S. cerevisiae, Pdr1DBD-CYC8 efflux-inhibited sensitized strain, primary screen (AID 1298;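 active means RAM network inhibition above 8.4% in each of two replicates, 3 SD over the compound average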;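 further: 0% = DMSO untreated cells without growth and 100% = 10 µM 1-NA-PP1 full growth; higher means more yeast growth rescued from 5-FOA killing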); conditions: S. cerevisiae cbk1-as DSE1-URA3 strain, 5-FOA growth OD615, 2 d; at 50 µM; hits give high values
SMILES,growth inhibition [1],growth inhibition [2],viability increase [3],viability [4],viability [5],RAM network inhibition [6]
Cn1c(=O)c2nnn(/N=C(\c3ccccc3)C3CC3)c2n(C)c1=O,-11.4%,-15%,-1.2%,103%,98.7%,2.84%
C=CCn1c(SCC(=O)c2cccs2)nc2sc(CC)cc2c1=O,-5.62%,5.1%,-1.39%,76.8%,83.3%,7.45%
COc1ccc(-c2cc(C(F)(F)F)nc(S(C)(=O)=O)n2)cc1OC,-23.4%,-9.75%,-7.11%,14.5% (active),48.7%,-0.26%
CCCc1cc(C(=O)NCCc2ccc(OC)c(OC)c2)no1,1.33%,4.92%,-1.89%,106%,97.2%,3.29%
O=C(CSc1nc2c([nH]c3ccccc32)c(=O)n1-c1ccccc1)N1CCOCC1,-7.05%,-18.6%,-6.19%,93.6%,87%,5.28%
Cc1ccc2oc(-c3ccc(NC(=O)CC(C)C)cc3)nc2c1,-9.28%,-6.46%,-0.39%,102%,92.6%,7.81%
Cc1nnc(NC(=O)CSc2nnc(Cc3cccn3C)n2-c2cccc(C)c2C)s1,6.78%,31%,-0.56%,100%,87.2%,-0.2%
COc1ccc(C2C(C(C)=O)=C(O)C(=O)N2CCN(C)C)cc1OC (stereo unspecified),-17.7%,-12.3%,0.21%,92.6%,96.9%,1.99%
C=CCOC(=O)c1sc(NC(=O)c2ccco2)nc1C,-13.2%,-5.04%,-1.25%,94%,84.6%,1.63%
Cc1ccc(Nc2ncnc3nc[nH]c23)cc1Cl,1.92%,31.3%,-1.76%,105%,90.8%,4.7%
Cc1ccc(OCC(=O)Nc2ccc(O)c(-c3nc4ccccc4o3)c2)cc1,-10%,-14.9%,-7.57%,38.8%,54%,2.6%
CC(C)c1ccc(OC(=O)NCCO)cc1,4.54%,-4.21%,0.33%,98.9%,104%,4.79%
CC(Sc1nc(N2CCOCC2)nc(N2CCOCC2)n1)C(=O)Nc1ccccc1 (stereo unspecified),-18.4%,-21.2%,-1.56%,95.5%,93.2%,5.6%
CCOc1ccc(Cn2nnc(C(=O)Nc3cc(OC)cc(OC)c3)c2N)cc1,-2.1%,0.885%,-5.5%,86%,88%,2.46%
CSc1cccc(NS(=O)(=O)c2ccc3c(c2)oc(=O)n3C)c1,-0.15%,7.23%,-1.75%,85.3%,81%,4.49%
Cc1cc(Nc2ccc(C)c(Br)c2)n2nc(C)nc2n1,-12.9%,10.4%,-5%,92.1%,92.8%,3.87%
CCOc1ccc(C2Oc3nc(SC)nnc3-c3ccccc3N2C(C)=O)cc1OC (stereo unspecified),6.18%,4.39%,-2.28%,109%,99.8%,4.23%
CN1C(=O)CSc2ccc(C(=O)O)cc21,0.925%,-1.22%,-0.35%,100%,100%,-0.62%
CCOC(=O)N1CCN(C(=O)c2ccc(N3C(=O)c4ccccc4C3=O)cc2)CC1,-3.96%,-15.2%,-2.58%,99%,93.6%,4.06%
CCOC(=O)C1CCN(C(C(=O)NC2CCCCC2)c2ccc(OC)cc2)CC1 (stereo unspecified),-4.53%,-11.7%,-1.91%,93.2%,88.6%,3.74%
COc1ccc(-n2c(SCC(=O)Nc3ccc4c(c3)OCO4)nc3c(c2=O)SCC3)cc1,-15.7%,-12.5%,-2.51%,98.2%,81.2%,8.27%

SMILES,growth inhibition [1],growth inhibition [2],viability increase [3],viability [4],viability [5],RAM network inhibition [6]
COc1ccccc1OCC(O)CN1C(=O)NC(C)(C)C1=O (stereo unspecified),-7.73%,-7.44%,-0.34%,93.4%,91.6%,2.29%
CCOc1ccc(N(CC(=O)NC(C)CC)S(=O)(=O)c2c(C)noc2C)cc1 (stereo unspecified),-4.58%,-11.1%,-0.76%,99.3%,93.1%,2.66%
Cc1ccc(-c2nc(CSCC(=O)N3CCN(C(=O)c4ccco4)CC3)c(C)o2)cc1,-4.69%,14.9%,-1.03%,76.4%,76.5%,6.53%
CCOc1ccc(N(CC(=O)Nc2cccc(Cl)c2)S(=O)(=O)c2c(C)noc2C)cc1,-14.8%,-4.69%,-7.01%,39.2%,45.7%,12.6%
CCOc1ccc(-n2nnc3c(=O)n(CC(=O)N4CCCc5ccccc54)cnc32)cc1,-3.47%,-10.2%,-0.3%,85.3%,84%,2.69%
CS(=O)(=O)c1ccc2nc(NC(=O)Cc3ccccc3)sc2c1,-10.9%,-4.83%,-4.98%,91.5%,96.3%,3.94%
COc1ccc(C)cc1NS(=O)(=O)c1cccc2nonc12,-8.6%,-10.6%,-3.24%,95.8%,94.3%,4.42%
COc1ccc(-c2nc(-c3cccc(C(F)(F)F)c3)no2)cc1OC,-2.88%,1.6%,-0.18%,99%,93.3%,7.48%
COc1ccc(N2CCN(C(=O)c3cc4c(-c5ccc(Cl)cc5)nn(C)c4s3)CC2)cc1,2.67%,-4.22%,-3.45%,78.6%,71.4%,3.98%
O=C(Cn1c(=O)oc2cc(S(=O)(=O)N3CCCCCC3)ccc21)NC1CCCCC1,-4.92%,-8.79%,-4.28%,101%,93.8%,3.25%
CCCCCOC(=O)CSc1nc2c(c(=O)[nH]c(=O)n2C)n1Cc1ccc(Cl)cc1,11.9%,23.6%,-3.26%,93.2%,84.7%,2.16%
Cc1cc(NC(=O)CSc2nc3c(c(=O)n2CCc2ccccc2)SC(C)C3)no1 (stereo unspecified),-12.6%,-12.3%,-1.68%,89.5%,96.6%,5.21%
CCOC(=O)c1c(NC(=O)c2cccs2)sc2c1CCC2,-13.6%,-20.4%,-0.45%,91.7%,90.4%,4.33%
O=C(CSc1oc(-c2ccccc2)nc1S(=O)(=O)c1ccc(F)cc1)NCC1CCCO1 (stereo unspecified),4.64%,0.925%,-3.53%,86.3%,89%,2.32%
Cc1ccc(NC(=O)CSc2nnc(Cn3c(=O)sc4ccccc43)n2C)cc1,-5.8%,-12.1%,-1.58%,93.6%,96.4%,8.73%
Cc1ccc(CN2CCNC(=O)C2CC(=O)O)cc1 (stereo unspecified),2.7%,-8.03%,-1.2%,97.3%,92.4%,0.83%
c1ccc(-c2nc(CSc3nnnn3-c3ccccc3)cs2)cc1,-8.04%,-0.095%,-2.18%,99.5%,93.4%,7.98%
Clc1ccc(-c2nnc(SCc3nc(-c4ccccc4)no3)o2)cc1,-10.1%,-9.97%,-3.34%,99.2%,91.7%,4.9%
CCOc1ccc(-n2nnc3c(=O)n(CC(=O)c4ccccc4)cnc32)cc1,-2.31%,1.56%,0.38%,101%,97%,3.09%
COc1ccc(CCn2c(N)c(S(=O)(=O)c3cccs3)c3nc4ccccc4nc32)cc1OC,-4.55%,-27.6%,-2.53%,91.6%,85.1%,8.59%
